SIRT5 inh = SIRT5 desuccinylase inhibitors, primary screen, biochemical, fluorescence imaging, single point, set 5; NAD-dependent protein deacylase sirtuin-5, mitochondrial (Homo sapiens), Q9NXA8; Purified SirT5, succinyl-peptide AMC, trypsin-coupled fluorescence; inhibition, % at 15 µM; actives 1.1% (n = 330,000); AID 652115, 2013; in the data active = inhibition above about 15%
Target sequence (Q9NXA8 whole entry, looked up): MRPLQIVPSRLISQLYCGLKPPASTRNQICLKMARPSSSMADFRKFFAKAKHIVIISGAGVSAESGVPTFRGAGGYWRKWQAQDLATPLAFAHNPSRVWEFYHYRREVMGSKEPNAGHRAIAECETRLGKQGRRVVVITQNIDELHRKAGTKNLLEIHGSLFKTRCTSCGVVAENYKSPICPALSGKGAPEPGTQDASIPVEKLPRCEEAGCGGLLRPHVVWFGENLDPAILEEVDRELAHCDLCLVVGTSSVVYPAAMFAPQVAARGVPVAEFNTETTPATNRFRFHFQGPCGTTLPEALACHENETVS
PglD inh = C. jejuni PglD acetyltransferase inhibitors, primary screen, biochemical, DTNB colorimetric, single point | purified PglD enzyme, DTNB colorimetric CoA detection | inhibition, % at 12.5 µM | actives 0.098% (n = 360,000) | AID 602405, 2012; in the data active = inhibition above about 16%, passing the limit was not always enough
FGF22 binding = binders of human FGF22 protein, primary screen, FGF22 synaptogenesis inhibitor project, biophysical, thermal shift, single point. Fibroblast growth factor 22 (Homo sapiens), Q9HCT0. recombinant FGF22 thermal shift, SYPRO orange fluorescence; percent of sucrose octasulfate shift, DMSO zero. activity (Tm shift, normalised), % at 9.99 µM. actives 1.5% (n = 340,000). AID 651658, 2012;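 active = mean Tm shift, scaled 0 neutral to 100 positive control, at about 1.3% or above, every replicate too, limit read from the data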
PvdQ inh = P. aeruginosa PvdQ acylase inhibitors, primary screen, biochemical, fluorescence, plate reader and imaging, single point | actives 0.063% (n = 340,000) | inhibition, % at 10 µM | purified PvdQ acylase; in the data active = inhibition above about 30%, passing the limit was not always enough
CDK5 p35 inh = inhibitors of human CDK5/p35 kinase, primary screen, biochemical, single concentration. actives 0.01% (n = 330,000). Recombinant CDK5/p35, ADP-Glo luminescence, 60 min. inhibition, % at 10 µM. Cyclin-dependent kinase 5 (Homo sapiens) + Cyclin-dependent kinase 5 activator 1 (Homo …;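 active = highest replicate inhibition of at least 50% and at least 75% of replicates reaching 50%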
dFosB activator = activators of delta FosB homodimer, primary screen, biochemical, fluorescence polarization, TAMRA-CDK5 oligo, single point; Protein FosB (Mus musculus), P13346; purified delta FosB; percent of positive-control signal above neutral wells; activation, % at 25 µM; actives 0.99% (n = 340,000);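 active = mean activation above about 17%, with every replicate also reaching it, limit read from the data, passing the limit was not always enough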
Large screens that a line does not name were inactive. Only some compounds are listed: those with a hit (about 2.8% of all), similar ones and a draw of the others.

O=C(C[C@@H]1C[C@H]2c3cc(NC(=O)Nc4ccc(C(F)(F)F)cc4)ccc3O[C@H]2[C@H](CO)O1)NCCc1ccccc1	none (no result: PvdQ inh, CDK5 p35 inh, dFosB activator)
C[C@@H]1CN([C@@H](C)CO)C(=O)c2cc(-c3ccc(F)cc3)cnc2O[C@@H]1CN(C)C(=O)CN(C)C	none (no result: PvdQ inh, CDK5 p35 inh, dFosB activator)
O=S(=O)(c1ccc(Cl)cc1)c1cnc2ccccc2n1	none
CC(C)NC(=O)Nc1ccc2c(c1)CC(=O)N([C@@H](C)CO)C[C@@H](C)[C@H](CN(C)Cc1ccc(Oc3ccccc3)cc1)O2	none (no result: PvdQ inh, CDK5 p35 inh, dFosB activator)
S=C(NCc1ccccc1)NC1CCCc2ccccc21 (configuration not stated)	SIRT5 inh 112 (no result: PglD inh)
Cc1nc(CN(C)Cc2nc(Cc3cccc(F)c3)no2)cs1	SIRT5 inh 25.5
S=c1[nH]nc(COc2ccccc2)n1/N=C/c1ccncc1	FGF22 binding 43.1
O=C(Nc1nccs1)[C@H]1[C@H](CO)[C@H]2Cn3c(cccc3=O)[C@H]2N1C(=O)C1CCC1	SIRT5 inh 16 (no result: PvdQ inh, CDK5 p35 inh, dFosB activator)
O=C(COC(=O)/C=C/c1cccs1)Nc1ccccc1Cl	FGF22 binding 43 (no result: PglD inh)
O=C1C=CCC(/C=C/c2ccccc2)O1 (configuration not stated)	FGF22 binding 44 (no result: PglD inh, PvdQ inh, CDK5 p35 inh, dFosB activator)
C[C@@H]1CCCCO[C@H](CN(C)C(=O)Nc2ccc(F)cc2)[C@@H](C)CN([C@H](C)CO)C(=O)c2cc(NC(=O)Nc3ccc(F)cc3)ccc2O1	SIRT5 inh 27.1 (no result: PvdQ inh, CDK5 p35 inh, dFosB activator)
COc1cc2c(c3ccccc13)CCCC2=O	FGF22 binding 43 (no result: SIRT5 inh)
C[C@@H]1CN([C@@H](C)CO)C(=O)Cc2cc(NC(=O)Nc3ccc(F)cc3)ccc2O[C@H]1CN(C)S(=O)(=O)c1ccc(F)cc1	none (no result: PvdQ inh, CDK5 p35 inh, dFosB activator)
Cc1cc(-c2nnc(SCC(=O)c3ccc(Cl)cc3)o2)no1	FGF22 binding 44 (no result: PglD inh)
COCC#Cc1cnc2c(c1)C(=O)N([C@H](C)CO)C[C@H](C)[C@@H](CN(C)C(=O)c1cccnc1)O2	none (no result: PvdQ inh, CDK5 p35 inh, dFosB activator)
CC(C)CC#Cc1cnc2c(c1)C(=O)N([C@@H](C)CO)C[C@@H](C)[C@@H](CN(C)C(=O)Nc1ccccc1F)O2	none (no result: PvdQ inh, CDK5 p35 inh, dFosB activator)
CC(C)N(Cc1nccn1C)C(=O)CCc1nnc(CCCc2ccccc2)o1	FGF22 binding 44 (no result: PglD inh)
Cc1ccc(S(=O)(=O)Nc2ccc3c(c2)C(=O)N([C@H](C)CO)C[C@H](C)[C@@H](CN(C)C(=O)NC2CCCCC2)OCCCC[C@H](C)O3)cc1	none (no result: PvdQ inh, CDK5 p35 inh, dFosB activator)
Cc1noc(C)c1S(=O)(=O)Nc1ccc2c(c1)C(=O)N([C@H](C)CO)C[C@H](C)[C@@H](CN(C)C(=O)c1ccccc1)OCCCC[C@H](C)O2	none (no result: FGF22 binding, PvdQ inh, CDK5 p35 inh, dFosB activator)
CC1CCN(c2ccccc2NC(=S)NC(=O)c2cccs2)CC1	none (no result: SIRT5 inh, PglD inh, FGF22 binding)
C[C@H]1CN([C@@H](C)CO)C(=O)c2cccc(NC(=O)Nc3ccc4c(c3)OCO4)c2O[C@@H]1CN(C)Cc1ccncc1	none (no result: PvdQ inh, CDK5 p35 inh, dFosB activator)
CCCNc1ccc(C(=O)OCC)cc1[N+](=O)[O-]	none
COc1ccccc1NC(=O)C(=O)N/N=C/c1ccc([N+](=O)[O-])s1	FGF22 binding 44
C[C@@H]1CCCCO[C@H](CN(C)CC2CC2)[C@H](C)CN([C@@H](C)CO)C(=O)c2cc(NS(=O)(=O)c3cccs3)ccc2O1	none (no result: PglD inh, PvdQ inh, CDK5 p35 inh, dFosB activator)
CC(C)C[C@H]1COc2cc(N3CC[C@H](O)C3)ccc2S(=O)(=O)N1	SIRT5 inh 33.0 (no result: PglD inh, PvdQ inh, CDK5 p35 inh, dFosB activator)
Cc1cc(CSc2nc(C)cc(=O)[nH]2)c2ncccc2c1	FGF22 binding 43 (no result: PglD inh)
CC(NC(=O)C(c1ccccc1)c1ccccc1)C(=O)N1CCCCC1 (configuration not stated)	FGF22 binding 43 (no result: SIRT5 inh, PglD inh)

Screening data (PubChem BioAssay)
